Experimental data taken from PubChem BioAssay (NCI).
The panel holds about 79,000 compounds, 15% with a hit somewhere; the sample as a whole holds those more often. Unmarked numbers belong to inactive results. The source made the active and inactive calls. Rule as the data show it: active = growth inhibition above about 70%; inactive = the rest. Where a SMILES comes first, the peptide text is derived from it. [ ]: non-standard residue; d: D form. The star is where a group is joined. ξ: configuration not given here. ξF = NC(Cc1ccccc1)C(=O)O; Cbz = O=C(OCc1ccccc1)*

Assays:
[1] = NCI Yeast Anticancer Drug Screen. Data for the rad50 strain (AID 155);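 also: 0% = growth of vehicle-only cultures of the same strain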; conditions: S. cerevisiae rad50 strain growth inhibition; at 50.0 µM; active compounds read high
Outline: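 Inhibition values express reduced yeast growth in compound-treated cultures relative to vehicle-treated controls.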

[2] = NCI Yeast Anticancer Drug Screen. Data for the mec2-1 strain (AID 157); conditions: S. cerevisiae mec2-1 strain, at 50.0 µM, active compounds read high
Outline: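 mec2-1 yeast strain, carrying an alteration in DNA damage repair or cell cycle control, was exposed to compounds; growth inhibition was measured relative to vehicle-treated controls.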

[3] = NCI Yeast Anticancer Drug Screen. Data for the sgs1 mgt1 strain (AID 161);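 also: 0% = growth of cultures given vehicle only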; conditions: S. cerevisiae sgs1 mgt1 strain, at 50.0 µM, active compounds read high
Outline: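 Compounds are added to genetically altered yeast, and growth is compared with cultures given vehicle alone to give percent inhibition.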

[4] = NCI Yeast Anticancer Drug Screen. Data for the cln2 rad14 strain (AID 165);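 also: 0% = growth equal to vehicle treated cultures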; conditions: S. cerevisiae cln2 rad14 strain, at 50.0 µM, active compounds read high
Outline: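 Yeast carrying cln2 and rad14 alterations (cell cycle control and DNA damage repair) were exposed to compounds. Growth inhibition was measured against vehicle-treated controls.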

[5] = NCI Yeast Anticancer Drug Screen. Data for the bub3 strain (AID 167); conditions: S. cerevisiae bub3 mutant strain, at 50.0 µM, active compounds read high
Outline: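 Steps: expose the mutant yeast strain to compound; grow alongside vehicle-treated cultures; measure growth; express inhibition against the vehicle cultures.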

[6] = NCI Yeast Anticancer Drug Screen. Data for the mlh1 rad18 strain (AID 175); conditions: S. cerevisiae mlh1 rad18 strain growth inhibition; at 50.0 µM; active compounds read high
Outline: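 Growth inhibition of the yeast strain was measured after compound exposure and expressed relative to vehicle-treated controls. The strain carries defined defects in DNA damage repair.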

| SMILES | growth inhibition [1] | growth inhibition [2] | growth inhibition [3] | growth inhibition [4] | growth inhibition [5] | growth inhibition [6] |
| --- | --- | --- | --- | --- | --- | --- |
| CCOC(=O)CC/C(C)=N/NC(=O)c1ccc[n+](C)c1 | -11.8% | -3.65% | -1.95% | -29% | -3.05% | 2.65% |
| O=C(O)CCCCC(=O)c1cc(O)ccc1O | 15.3% | 10.1% | 2.55% | -53.3% | -15.3% | -3.45% |
| C1CNCCNCCN1 | 7.65% | -1.05% | 10.1% | 21.1% | 25.5% | -4.3% |
| CCCCc1c2c(nc3c1CCC/C3=C\c1ccccc1)/C(=C/c1ccccc1)CCC2 | -5.05% | 16.9% | -1.3% | 9.7% | -0.55% | 22.3% |
| C#CCOc1ccc(O)c(C(=O)OCCCOC(=O)c2cc(OCC#C)ccc2O)c1 | 16.1% | 6.95% | -3.9% | 16.9% | -2.1% | 15.1% |
| CCc1n[nH]c(=O)n1N1C(=O)CCC1=O | 4.25% | 18.4% | -11.7% | 5.4% | -23.8% | 23.2% |
| Cc1c([N+](=O)[O-])cc(C(C)(C)C)c(OC(=O)C(C)(C)C)c1[N+](=O)[O-] | 53.4% | 44.9% | 59.8% | 41.5% | 92.4% (active) | 54.3% |
| CCCC(=O)c1ccc(=O)n(C)c1 | 18.2% | 9.8% | -4.4% | -2.1% | 14.4% | 17.9% |
| CCCCCCCCCC(=O)OC | -24.1% | -16.9% | 8.4% | -12.8% | -0.25% | 6.2% |
| Nc1cc(Cl)c2c(c1)C(=O)c1ccccc1-2 | -2.45% | 0.7% | -3.95% | -5.3% | -5.3% | -5.4% |
| CCN(CC)CCOc1ccc2ccccc2c1C(Cc1ccccc1)NCCO (stereo not given) | -13.2% | 1.95% | -20.2% | -19.6% | 3% | 3.05% |
| CC/C(=N/NS(=O)(=O)c1ccc(C)cc1)c1ccc(O)cc1 | 22.7% | 18.1% | 7.9% | 36.8% | 25.5% | 46.6% |
| CC(C)(C)c1ccc(-c2nc3ccc([N+](=O)[O-])cc3c(=O)o2)cc1 | 12.1% | 15.8% | 35% | -13.1% | 16.1% | 33.5% |
| Nc1ccn(CC(=O)c2ccc(Cl)s2)c(=O)n1 | -1% | 10.8% | 6.9% | -5.1% | 2.15% | 6.3% |
| CCCC(=O)NC(Nc1ccc(S(=O)(=O)Nc2nc(C)cc(C)n2)cc1)(C(F)(F)F)C(F)(F)F | -21.6% | -37.9% | -21.1% | 13.2% | -3.7% | -21.4% |
| COC(OC)C1CC=CCCC1C(=O)O (stereo not given) | 17.1% | 16.8% | 11.7% | -0.4% | 14.2% | -8.65% |
| Cc1ccc(Nc2nc3ccccc3nc2NS(=O)(=O)c2ccc(N)cc2)cc1 | 20.2% | 11.8% | 13.3% | 5.85% | 7.45% | -4.2% |
| CCCCCC(=O)OCC[N+](C)(C)C | -29.8% | -29.9% | -6.95% | 4.85% | -25.2% | -13.2% |
| C[N+](C)(C)CC(=O)N/N=C(\Cc1nc2ccc([N+](=O)[O-])cc2[nH]c1=O)C(=O)Nc1nc2ccc([N+](=O)[O-])cc2s1 | 47.2% | 29.9% | 24.6% | -6.05% | 53.2% | 16.9% |
| CC(C)(C)C1=CC(=O)OC1(Cl)C(C)(C)C (stereo not given) | -0.65% | 6.8% | -1.05% | 8.8% | 13.8% | -9.05% |

| SMILES | growth inhibition [1] | growth inhibition [2] | growth inhibition [3] | growth inhibition [4] | growth inhibition [5] | growth inhibition [6] |
| --- | --- | --- | --- | --- | --- | --- |
| O=S1(=O)C=C(Br)CO1 | -4.65% | 1.75% | -2.5% | -17.4% | -20.6% | -15.7% |
| CCCOS(=O)(=O)O | -13.7% | -15.1% | 1.7% | 7% | 6.65% | 15.2% |
| CCOC(=O)CNC(=O)C(Cc1ccccc1)NC(=O)OCc1ccccc1 (stereo not given) (Cbz-[ξF]-Gly-OEt) | -16.2% | -19.1% | 4.55% | -4.75% | -3.6% | -9% |
| COC(=O)C1C(COS(C)(=O)=O)ON2CCC(OC)(OC)C12 (stereo not given) | 4.85% | 11.1% | 17.8% | -15.8% | 7.3% | 43.1% |
| O=C(O)c1cc([N+](=O)[O-])ccc1Oc1cccc([N+](=O)[O-])c1 | -30.9% | -1.2% | 1.2% | 27% | 2.95% | -8.25% |
| COc1onc(C)c1CC(=O)O | 2.7% | 1.2% | -7.3% | -32.1% | -8.65% | 2.75% |
| CO/N=C(\C(=O)N(C)n1cnnc1)c1csc(NC(c2ccccc2)(c2ccccc2)c2ccccc2)n1 | 21.7% | 13.2% | 11.8% | 25.1% | 18.8% | 28% |
| COc1cc(CO)c(CO)cc1OC | -5.05% | -3.2% | -5.65% | -10.8% | 4% | -8.95% |
| Cc1cc(C2(O)CCCc3ccccc32)[n+]([O-])cc1C (stereo not given) | -17.3% | -2.9% | -9.4% | -4.8% | 0.75% | 2.75% |
| S=C(NCN1CCCCC1)NCN1CCCCC1 | 9.55% | 9.1% | 4.95% | -50.1% | 23.8% | 33.5% |
| O=S(=O)(Nc1ccnn1-c1ccccc1)c1ccc(NC(=S)Nc2ccccc2)cc1 | 34.1% | 38.5% | 46% | 27.7% | 56.4% | 65.5% |
| CCCCCCC(=O)/C=C/c1ccccc1OCOC | -3.35% | -9.8% | 4.6% | -13.7% | -18.9% | -4.45% |
| NC(Cc1cc(I)c(O)c(I)c1)C(=O)O (stereo not given) | -0.95% | -6.05% | -12.6% | 8.2% | 8.3% | 1.35% |
| O=C1OCc2c1cc1cc3c(cc1c2-c1ccc2c(c1)OCO2)OCO3 | 2.1% | -36.1% | 3.4% | 4.8% | -19.2% | 3.85% |
| N#Cc1c(-c2ccccc2)cc(-c2ccccc2)[nH]c1=O | 18.6% | 7.4% | 16.4% | 11.7% | 3.5% | 22.9% |
| O=C(N/N=C/c1ccc(Cl)cc1Cl)c1ccccc1SSc1ccccc1C(=O)N/N=C/c1ccc(Cl)cc1Cl | -19.1% | 1.55% | -5.45% | -8.1% | -9.75% | 19.8% |
| COC1(OC)C(c2ccco2)C(C#N)(C#N)C1(OC)OC (stereo not given) | -5.65% | -1.95% | -8.05% | -38% | -4.85% | -0.9% |
| C[C@]12CC[C@@H]3c4cc(OCC(F)(F)F)c(O)cc4/C(=N/O)C[C@H]3[C@@H]1CC[C@@H]2O | -0.75% | -4.55% | 4.65% | 17.6% | 12.8% | 13.2% |
| COc1cc(/C=C2\SC(=S)N(C=C3C(=O)NC(=O)NC3=O)C2=O)cc(OC)c1OC | 7.5% | -0.75% | 19.1% | 11.8% | 7% | 5.65% |
| O=C1N=C(C=c2ccc(=Cc3[nH]c(=O)n(CN4CCCCC4)c3O)cc2)C(=O)N1CN1CCCCC1 | 1.2% | -6.2% | 3.65% | 26.4% | -10.3% | -7.1% |
